Reference: PubChem BioAssay (EPA / NIEHS)
Values joined by “and” are separate entries in the source; they are usually repeats but may differ in a detail not shown here. Identical values can stand only once. Records with an inconclusive call do not appear. Some structures have more than one record in an assay (separate samples or runs), and their calls can disagree. Active and inactive are the calls of the source. The calls were made as follows, unless noted: active = hit-call score of the fitted dose curve at least 0.9, where 1 is the maximum; inactive = score below 0.9.

Experiments:
[1] = ATG_GAL4_TRANS: Attagene TRANS-FACTORIAL HepG2 Assay for GAL4 (Internal Marker) (AID 2282976; active = hit-call score of the fitted dose curve at least 0.9, where 1 is the maximum); details: HepG2 Attagene TRANS GAL4 internal marker reporter
Summary of the method: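 RT-PCR/capillary electrophoresis readout of reporter mRNA. HepG2, transient MRTU transfection (GAL4-UAS reporters), 24 h compound exposure. Background-control endpoint, positive direction vs DMSO baseline.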

[2] = biological target: Glucocorticoid receptor (Homo sapiens) (UniProt P04150); experiment: ATG_GR_TRANS: Attagene TRANS-FACTORIAL HepG2 Assay for human Glucocorticoid Receptor (GR) (AID 2282978; active = hit-call score of the fitted dose curve at least 0.9, where 1 is the maximum;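 also: activators score as hits since higher reporter transcript over DMSO is fitted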); details: HepG2 Attagene TRANS GR reporter, mRNA transcription
Summary of the method: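 Transient MRTU transfection of HepG2 (GAL4-UAS reporters, exogenous NR-GAL4 chimeras), 24 h dosing. Readout: reporter transcript via RT-PCR + capillary electrophoresis fluorescence. Positive direction vs DMSO baseline.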

[3] = biological target: Oxysterols receptor LXR-alpha (Homo sapiens) (UniProt Q13133); experiment: ATG_LXRa_TRANS: Attagene TRANS-FACTORIAL HepG2 Assay for human Liver X Receptor alpha (LXRa) (AID 2282980; active = hit-call score of the fitted dose curve at least 0.9, where 1 is the maximum); details: HepG2 Attagene TRANS reporter, LXRa transactivation
Summary of the method: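 Read-out: reporter transcript levels by RT-PCR plus capillary electrophoresis, fluorescence intensity. Transiently transfected HepG2, exogenous NR-GAL4 chimera, GAL4-UAS reporters; 24 h compound exposure. Activity = increase over DMSO negative control.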

[4] = biological target: Oxysterols receptor LXR-beta (Homo sapiens) (UniProt P55055); experiment: ATG_LXRb_TRANS: Attagene TRANS-FACTORIAL HepG2 Assay for human Liver X Receptor beta (LXRb) (AID 2282981; active = hit-call score of the fitted dose curve at least 0.9, where 1 is the maximum); details: HepG2 Attagene TRANS GAL4-LXRb reporter, mRNA
Summary of the method: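 Liver-derived HepG2 cells transfected with Gal4-responsive reporters were dosed for 24 h. Activation was scored as rise in reporter mRNA, by RT-PCR and capillary electrophoresis, above DMSO baseline.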

[5] = biological target: Hepatocyte nuclear factor 4-alpha (Homo sapiens) (UniProt P41235); experiment: ATG_HNF4a_TRANS: Attagene TRANS-FACTORIAL HepG2 Assay for human Hepatocyte Nuclear Factor 4 alpha (HNF4a) (AID 2282982; active = hit-call score of the fitted dose curve at least 0.9, where 1 is the maximum); details: HepG2 HNF4a transactivation reporter, mRNA readout
Summary of the method: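 Using HepG2 liver cells transfected with GAL4-UAS reporter units, chemical-induced mRNA increases were assessed after 24 hours. Fluorescent RT-PCR fragments were separated by capillary electrophoresis and compared with DMSO negative controls.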

[6] = ATG_M_06_TRANS: Attagene TRANS-FACTORIAL HepG2 Assay for M06 Transcription Factor (Internal Marker) (AID 2282983; active = hit-call score of the fitted dose curve at least 0.9, where 1 is the maximum); details: HepG2 Attagene TRANS M06 internal marker reporter
Summary of the method: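 Read-out: fluorescent reporter cDNA fragments resolved by capillary electrophoresis after RT-PCR and HpaI cut. Source cells were HepG2 carrying transfected multi-reporter GAL4 constructs, dosed 24 h. Increase over DMSO control analysed.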

[7] = ATG_M_32_TRANS: Attagene TRANS-FACTORIAL HepG2 Assay for M32 Transcription Factor (Internal Marker) (AID 2282984; active = hit-call score of the fitted dose curve at least 0.9, where 1 is the maximum;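 also: transcript level of a background control reporter unit measured by RT-PCR and capillary electrophoresis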); details: HepG2 Attagene TRANS M32 internal marker reporter
Summary of the method: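 Fluorescence-detected mRNA induction, HepG2 liver cells, 24 h after dosing. Multiple GAL4-UAS reporter units introduced by transient transfection; background-control endpoint analysed for gain of signal against DMSO.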

[8] = biological target: Nuclear receptor subfamily 4 group A member 2 (Homo sapiens) (UniProt P43354); experiment: ATG_NURR1_TRANS: Attagene TRANS-FACTORIAL HepG2 Assay for human Nuclear Receptor Related Protein 1 (NURR1) (AID 2282985; active = hit-call score of the fitted dose curve at least 0.9, where 1 is the maximum); details: HepG2 Attagene TRANS reporter, mRNA readout
Summary of the method: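 Chimeric NR-Gal4 proteins were expressed in human HepG2 cells bearing GAL4-UAS reporter units, and induced reporter mRNA was quantified 24 h post-dosing by RT-PCR and capillary electrophoresis.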

[9] = biological target: Transcriptional activator Myb (Homo sapiens) (UniProt P10242); experiment: ATG_Myb_CIS: Attagene CIS-FACTORIAL HepG2 Assay for human Myeloblastosis (Myb) Proto-Oncogene Transcription Factor (AID 2282986); details: HepG2 Attagene CIS-FACTORIAL Myb reporter transcription; actives raise or lower the signal
Summary of the method: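 HepG2, transient MRTU transfection (cis-element promoters, endogenous TF activity), 24 h compound exposure. Readout: reporter mRNA via RT-PCR, 6-FAM labeling, HpaI digest, capillary electrophoresis. Gain/loss fit vs DMSO.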

[10] = biological target: Nuclear respiratory factor 1 (Homo sapiens) (UniProt Q16656); experiment: ATG_NRF1_CIS: Attagene CIS-FACTORIAL HepG2 Assay for human Nuclear Respiratory Factor 1 (NRF1) Orphan Gene (AID 2282987); details: HepG2 NRF1 cis-element reporter, Attagene multiplex; actives raise or lower the signal
Summary of the method: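 Endogenous NRF1-driven reporter transcription measured in transiently transfected human HepG2 liver cells. Readout: reporter mRNA by RT-PCR and capillary electrophoresis with fluorescence detection, 24 h post-dosing. Gain or loss of signal fitted relative to DMSO baseline.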

[11] = ATG_NFI_CIS: Attagene CIS-FACTORIAL HepG2 Assay for human Nuclear Factor I (NFI) (AID 2282989); details: HepG2 cis-regulatory reporter, NFI response element transcription; actives raise or lower the signal
Summary of the method: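 Cells: human liver HepG2, transiently transfected with promoter-regulated reporter transcription units. Exposure 24 h. Detection: fluorescent RT-PCR products separated by capillary electrophoresis, normalised to DMSO negative control.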

[12] = biological target: Myc proto-oncogene protein (Homo sapiens) (UniProt P01106); experiment: ATG_Myc_CIS: Attagene CIS-FACTORIAL HepG2 Assay for human Myelocytomatosis (Myc) Proto-Oncogene Transcription Factor (AID 2282990); details: HepG2, Attagene cis-reporter transcription factor activity; actives raise or lower the signal
Summary of the method: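 Multiplexed cis-reporter transcription in HepG2 cells after 24 h chemical treatment. Reporter mRNA measured by RT-PCR and capillary electrophoresis fluorescence; activity fitted bidirectionally against DMSO control.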

[13] = ATG_NF_kB_CIS: Attagene CIS-FACTORIAL HepG2 Assay for human Nuclear Factor Kappa B (NF-kB) (AID 2282991); details: HepG2 Attagene cis-factorial NF-kB reporter mRNA; actives raise or lower the signal
Summary of the method: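 Read-out: reporter transcript levels quantified by RT-PCR plus capillary electrophoresis of 6-FAM-labelled, HpaI-cut fragments. Transfected HepG2 cells, 24 h compound exposure, endogenous NF-kB-driven cis element; gain or loss scored versus DMSO.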

[14] = ATG_NRF2_ARE_CIS: Attagene CIS-FACTORIAL HepG2 Assay for human Nuclear Factor Erythroid 2 Related Factor 2 (NFR2) response to Antioxidant Response Elements (ARE) (AID 2282992); details: HepG2 Attagene ARE/NRF2 reporter, transcription factor activity; actives raise or lower the signal
Summary of the method: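 Endogenous transcription factor activity in human liver HepG2 cells is tracked via a cis-element-driven reporter within a multiplexed set. mRNA induction is read by RT-PCR and capillary electrophoresis after 24 h, with DMSO as baseline.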

[15] = ATG_Oct_MLP_CIS: Attagene CIS-FACTORIAL HepG2 Assay for human Octamer-Binding Transcription Factor (Oct) (AID 2282993); details: HepG2 Attagene cis-factorial Oct reporter, mRNA; actives raise or lower the signal
Summary of the method: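 HepG2, transient MRTU transfection, cis promoter elements; 24 h dosing; RT-PCR/CE fluorescence read-out of reporter mRNA; fit both directions vs DMSO.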

[16] = BSK_3C_TissueFactor: BioMAP Diversity Plus: 3C Assay for Tissue Factor Biomarker Activity (AID 2282997); details: BioMAP 3C HUVEC, tissue factor biomarker readout; actives raise or lower the signal
Summary of the method: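 HUVEC, 3C system, 24 h post-dose; Tissue Factor by ELISA; bidirectional fit vs DMSO baseline.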

[17] = BSK_3C_uPAR: BioMAP Diversity Plus: 3C Assay for Urokinase-type plasminogen activator receptor (uPAR) Biomarker Activity (AID 2282998); details: BioMAP 3C HUVEC, uPAR biomarker ELISA; actives raise or lower the signal
Summary of the method: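 A multiplexed primary-cell system built on human umbilical vein endothelium was used, with chemical present for 24 h before reading. Cell-surface uPAR was detected by ELISA; signal change in either direction counted against DMSO.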

[18] = BSK_3C_VCAM1: BioMAP Diversity Plus: 3C Assay for Vascular cell adhesion molecule 1 (VCAM1) Biomarker Activity (AID 2282999); details: BioMAP 3C HUVEC, VCAM1 ELISA, cytokine-stimulated; actives raise or lower the signal
Summary of the method: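 Vascular primary endothelium (human umbilical vein) was exposed to chemicals and assayed 24 h later. VCAM-1 levels came from ELISA, with DMSO serving as baseline for bidirectional fitting.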

[19] = biological target: Bile acid receptor (Homo sapiens) (UniProt Q96RI1); experiment: ATG_FXR_TRANS: Attagene TRANS-FACTORIAL HepG2 Assay for Farnesoid X Receptor (FXR) (AID 2282979; active = hit-call score of the fitted dose curve at least 0.9, where 1 is the maximum;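 also: hits raise reporter mRNA above DMSO so AC50 marks FXR activation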); details: HepG2 Attagene TRANS FXR-GAL4 reporter transcription
Summary of the method: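 Read-out: fluorescent reporter transcripts quantified by capillary electrophoresis after RT-PCR of total RNA. Source cells were HepG2 transiently carrying chimeric NR-GAL4 plus GAL4-UAS reporter units, dosed 24 h. Activity fitted upward relative to DMSO baseline.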

Measured: AC50

Sequence of Transcriptional activator Myb (Homo sapiens) (P10242 whole entry, looked up): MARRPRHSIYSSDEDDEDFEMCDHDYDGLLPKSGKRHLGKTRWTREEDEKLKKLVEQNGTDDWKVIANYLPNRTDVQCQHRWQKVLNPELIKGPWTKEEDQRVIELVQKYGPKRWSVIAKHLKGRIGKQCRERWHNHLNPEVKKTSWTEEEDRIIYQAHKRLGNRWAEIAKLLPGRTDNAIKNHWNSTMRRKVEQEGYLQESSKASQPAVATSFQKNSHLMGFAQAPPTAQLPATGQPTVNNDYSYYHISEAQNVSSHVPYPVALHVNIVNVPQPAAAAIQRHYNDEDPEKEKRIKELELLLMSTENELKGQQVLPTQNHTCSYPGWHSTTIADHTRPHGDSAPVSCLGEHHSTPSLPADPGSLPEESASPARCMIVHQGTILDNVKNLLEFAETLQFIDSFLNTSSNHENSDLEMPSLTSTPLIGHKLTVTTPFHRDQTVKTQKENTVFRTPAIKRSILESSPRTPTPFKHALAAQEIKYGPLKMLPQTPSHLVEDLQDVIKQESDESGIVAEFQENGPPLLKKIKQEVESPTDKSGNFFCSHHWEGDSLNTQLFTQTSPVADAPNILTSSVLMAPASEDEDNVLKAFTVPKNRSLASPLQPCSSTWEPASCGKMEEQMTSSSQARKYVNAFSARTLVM
Sequence of Oxysterols receptor LXR-beta (Homo sapiens) (P55055 whole entry, looked up, the tested form may be a part): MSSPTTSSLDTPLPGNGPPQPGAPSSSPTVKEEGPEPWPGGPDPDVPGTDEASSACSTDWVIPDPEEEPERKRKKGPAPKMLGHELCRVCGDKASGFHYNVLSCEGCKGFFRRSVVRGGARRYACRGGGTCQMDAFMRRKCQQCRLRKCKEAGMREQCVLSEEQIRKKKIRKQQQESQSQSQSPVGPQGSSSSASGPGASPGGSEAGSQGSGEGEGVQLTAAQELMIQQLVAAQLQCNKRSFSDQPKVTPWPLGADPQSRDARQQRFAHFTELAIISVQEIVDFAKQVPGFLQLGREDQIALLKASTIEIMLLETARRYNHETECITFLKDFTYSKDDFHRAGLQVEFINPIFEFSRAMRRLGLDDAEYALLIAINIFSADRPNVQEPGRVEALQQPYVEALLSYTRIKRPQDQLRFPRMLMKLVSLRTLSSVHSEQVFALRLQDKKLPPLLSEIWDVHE
Sequence of Myc proto-oncogene protein (Homo sapiens) (P01106 whole entry, looked up): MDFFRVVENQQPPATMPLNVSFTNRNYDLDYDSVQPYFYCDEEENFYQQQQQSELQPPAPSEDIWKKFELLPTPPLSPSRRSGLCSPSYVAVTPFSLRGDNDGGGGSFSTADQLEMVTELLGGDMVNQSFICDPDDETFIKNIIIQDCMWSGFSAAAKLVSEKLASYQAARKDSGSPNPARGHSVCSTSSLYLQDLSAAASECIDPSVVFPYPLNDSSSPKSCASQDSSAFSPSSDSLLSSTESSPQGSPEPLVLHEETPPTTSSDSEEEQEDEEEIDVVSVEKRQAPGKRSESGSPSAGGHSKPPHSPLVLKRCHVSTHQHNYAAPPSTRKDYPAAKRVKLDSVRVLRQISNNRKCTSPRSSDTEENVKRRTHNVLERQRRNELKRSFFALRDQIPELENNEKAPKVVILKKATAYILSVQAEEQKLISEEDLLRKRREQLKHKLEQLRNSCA
Sequence of Bile acid receptor (Homo sapiens) (Q96RI1 whole entry, looked up, the tested form may be a part): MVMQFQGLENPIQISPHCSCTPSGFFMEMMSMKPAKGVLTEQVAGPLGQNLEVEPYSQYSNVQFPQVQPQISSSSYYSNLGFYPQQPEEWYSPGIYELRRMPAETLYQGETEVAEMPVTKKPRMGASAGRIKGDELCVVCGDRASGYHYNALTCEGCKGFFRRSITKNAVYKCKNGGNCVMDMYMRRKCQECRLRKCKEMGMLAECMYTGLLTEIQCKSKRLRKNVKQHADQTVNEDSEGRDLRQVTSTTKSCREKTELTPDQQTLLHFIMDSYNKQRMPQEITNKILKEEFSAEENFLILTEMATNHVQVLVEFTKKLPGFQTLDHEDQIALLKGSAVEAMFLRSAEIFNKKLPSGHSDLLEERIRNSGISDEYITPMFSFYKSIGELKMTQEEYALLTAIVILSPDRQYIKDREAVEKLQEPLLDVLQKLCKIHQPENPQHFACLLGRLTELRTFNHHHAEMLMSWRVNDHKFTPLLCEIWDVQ
Sequence of Nuclear receptor subfamily 4 group A member 2 (Homo sapiens) (P43354 whole entry, looked up, the tested form may be a part): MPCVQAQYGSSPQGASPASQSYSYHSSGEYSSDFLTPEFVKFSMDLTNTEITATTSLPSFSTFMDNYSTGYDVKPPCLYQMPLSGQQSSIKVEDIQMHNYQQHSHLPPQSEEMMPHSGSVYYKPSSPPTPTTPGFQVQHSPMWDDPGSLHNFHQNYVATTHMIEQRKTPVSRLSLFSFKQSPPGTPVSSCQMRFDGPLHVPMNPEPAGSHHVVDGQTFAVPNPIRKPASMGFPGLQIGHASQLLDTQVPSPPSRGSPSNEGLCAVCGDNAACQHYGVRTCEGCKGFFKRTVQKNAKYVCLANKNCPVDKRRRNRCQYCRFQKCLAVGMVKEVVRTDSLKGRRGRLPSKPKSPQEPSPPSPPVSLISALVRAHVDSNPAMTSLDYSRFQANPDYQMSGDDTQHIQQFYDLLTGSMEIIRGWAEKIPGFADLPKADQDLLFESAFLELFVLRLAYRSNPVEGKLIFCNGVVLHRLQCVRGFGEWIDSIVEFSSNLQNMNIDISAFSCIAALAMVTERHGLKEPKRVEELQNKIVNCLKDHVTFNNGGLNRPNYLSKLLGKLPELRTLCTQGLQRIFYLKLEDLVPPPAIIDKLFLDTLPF
Sequence of Glucocorticoid receptor (Homo sapiens) (P04150 whole entry, looked up, the tested form may be a part): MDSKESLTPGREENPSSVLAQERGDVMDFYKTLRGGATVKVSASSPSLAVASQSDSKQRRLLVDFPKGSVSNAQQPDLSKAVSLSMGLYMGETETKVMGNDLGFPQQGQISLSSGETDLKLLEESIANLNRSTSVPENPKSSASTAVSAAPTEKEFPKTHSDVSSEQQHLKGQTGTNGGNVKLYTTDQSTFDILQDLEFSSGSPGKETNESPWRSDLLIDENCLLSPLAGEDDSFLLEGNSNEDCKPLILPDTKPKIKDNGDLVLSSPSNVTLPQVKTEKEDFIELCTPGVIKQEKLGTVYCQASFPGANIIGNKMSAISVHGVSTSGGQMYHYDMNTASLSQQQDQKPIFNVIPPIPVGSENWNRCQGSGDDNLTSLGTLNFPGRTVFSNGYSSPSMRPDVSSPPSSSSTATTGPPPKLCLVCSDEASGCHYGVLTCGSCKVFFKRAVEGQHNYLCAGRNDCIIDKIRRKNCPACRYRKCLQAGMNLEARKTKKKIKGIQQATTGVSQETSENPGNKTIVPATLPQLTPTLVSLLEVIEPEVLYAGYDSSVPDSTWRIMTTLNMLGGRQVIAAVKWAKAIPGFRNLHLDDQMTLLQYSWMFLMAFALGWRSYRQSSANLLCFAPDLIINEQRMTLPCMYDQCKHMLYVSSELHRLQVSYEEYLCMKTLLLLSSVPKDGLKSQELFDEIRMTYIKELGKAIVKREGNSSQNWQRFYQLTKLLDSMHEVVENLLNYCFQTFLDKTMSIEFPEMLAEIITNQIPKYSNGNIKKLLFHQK
Sequence of Hepatocyte nuclear factor 4-alpha (Homo sapiens) (P41235 whole entry, looked up, the tested form may be a part): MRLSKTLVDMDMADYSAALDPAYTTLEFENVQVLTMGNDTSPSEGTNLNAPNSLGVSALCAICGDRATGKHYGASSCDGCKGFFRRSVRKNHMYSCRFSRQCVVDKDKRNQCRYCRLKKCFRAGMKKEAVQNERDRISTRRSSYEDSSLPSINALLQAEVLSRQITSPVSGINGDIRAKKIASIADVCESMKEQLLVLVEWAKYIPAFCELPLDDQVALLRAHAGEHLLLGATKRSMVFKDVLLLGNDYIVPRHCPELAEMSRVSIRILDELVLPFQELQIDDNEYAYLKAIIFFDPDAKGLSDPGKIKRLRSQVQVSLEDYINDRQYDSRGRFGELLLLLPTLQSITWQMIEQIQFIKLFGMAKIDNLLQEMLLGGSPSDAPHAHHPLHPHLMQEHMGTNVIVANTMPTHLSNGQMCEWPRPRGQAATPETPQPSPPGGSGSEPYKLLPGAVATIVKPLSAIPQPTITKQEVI
Sequence of Oxysterols receptor LXR-alpha (Homo sapiens) (Q13133 whole entry, looked up, the tested form may be a part): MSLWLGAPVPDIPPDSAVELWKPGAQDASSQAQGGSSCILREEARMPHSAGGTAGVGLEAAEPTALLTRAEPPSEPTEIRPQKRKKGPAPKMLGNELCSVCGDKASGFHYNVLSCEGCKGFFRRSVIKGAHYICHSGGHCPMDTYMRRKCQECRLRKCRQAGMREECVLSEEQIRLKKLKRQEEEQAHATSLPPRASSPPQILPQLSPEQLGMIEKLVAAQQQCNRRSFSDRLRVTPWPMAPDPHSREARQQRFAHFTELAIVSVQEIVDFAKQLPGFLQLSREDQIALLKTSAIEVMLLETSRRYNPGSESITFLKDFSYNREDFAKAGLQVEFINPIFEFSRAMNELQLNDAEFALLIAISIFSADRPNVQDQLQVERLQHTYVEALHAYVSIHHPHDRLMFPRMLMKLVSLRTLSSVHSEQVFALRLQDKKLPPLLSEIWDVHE
Sequence of Nuclear respiratory factor 1 (Homo sapiens) (Q16656 whole entry, looked up): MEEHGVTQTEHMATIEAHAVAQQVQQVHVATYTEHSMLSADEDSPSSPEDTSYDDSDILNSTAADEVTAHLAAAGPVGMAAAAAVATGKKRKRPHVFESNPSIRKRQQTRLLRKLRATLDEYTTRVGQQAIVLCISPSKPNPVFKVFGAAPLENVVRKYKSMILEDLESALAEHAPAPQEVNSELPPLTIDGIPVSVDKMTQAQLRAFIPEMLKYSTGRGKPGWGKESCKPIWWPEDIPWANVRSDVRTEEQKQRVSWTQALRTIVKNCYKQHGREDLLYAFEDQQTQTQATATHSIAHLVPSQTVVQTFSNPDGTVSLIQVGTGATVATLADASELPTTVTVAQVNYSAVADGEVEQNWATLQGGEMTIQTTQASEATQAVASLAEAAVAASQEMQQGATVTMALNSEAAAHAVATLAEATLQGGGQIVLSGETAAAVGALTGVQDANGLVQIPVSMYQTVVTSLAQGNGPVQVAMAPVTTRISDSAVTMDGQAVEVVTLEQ

Oc1ccc(Cl)cc1Cc1ccccc1
inactive: [1] | [2] | [3] | [4] | [5] | [6] | [7] | [8] | [9] | [10] | [11] | [12] | [13] | [14] | [15]
active: [2] 33.6 µM | [8] 14.7 µM | [9] 15.2 µM | [11] 13.1 µM | [12] 6.37 µM | [13] 16.7 µM | [14] 8.4 µM [middle of 9 runs] | [15] 6.94 µM and 8.1 µM and 14.8 µM | [16] 32.4 µM [middle of 7 runs] | [17] 29.2 µM [middle of 7 runs] | [18] 34.9 µM [middle of 7 runs]

CC(C)(C)C(O)C(Oc1ccc(Cl)cc1)n1cncn1 (configuration not stated)
inactive: [1] | [3] | [4] | [5] | [6] | [7] | [8] | [9] | [10] | [11] | [12] | [13] | [14] | [15] | [16] | [18]
active: [14] 4.01 µM | [15] 2.07 µM

COC(=O)c1ccccc1CS(=O)(=O)NC(=O)Nc1nc(OC)cc(OC)n1
inactive: [1] | [2] | [19] | [3] | [4] | [5] | [6] | [7] | [8] | [9] | [10] | [11] | [12] | [13] | [14] | [15] | [16] | [18]
active: [14] 24.2 µM

COP(=S)(OC)Oc1ccc(SC)c(C)c1
active: [3] 24.9 µM | [4] 39.3 µM | [14] 15.5 µM
not listed: [17] | [19]
inactive: all other assays above

CCCN(CCC)c1c([N+](=O)[O-])cc(C(F)(F)F)cc1[N+](=O)[O-]
active: [14] 8.43 µM | [15] 2.29 µM
not listed: [2] | [3] | [5] | [17] | [19]
inactive: all other assays above

CCOCN(C(=O)CCl)c1c(C)cccc1CC
active: [14] 1.21 µM | [18] 14.3 µM
not listed: [2] | [3] | [5] | [6] | [17] | [19]
inactive: all other assays above

O=C(O)CCCOc1ccc(Cl)cc1Cl
active: [14] 63.9 µM
inactive: [1] | [3] | [4] | [5] | [6] | [9] | [10] | [11] | [12] | [14] | [15] | [16] | [18]

CNC(=O)/C=C(\C)OP(=O)(OC)OC
not listed: [1] | [3] | [8] | [13]
inactive: all other assays above

O=C(O)C(F)(F)C(F)(F)C(F)(F)C(F)(F)C(F)(F)C(F)(F)C(F)(F)F
active: [14] 84.7 µM [middle of 4 runs]
not listed: [2] | [3] | [4] | [5] | [17] | [19]
inactive: all other assays above

N#Cc1c(Cl)c(Cl)c(Cl)c(C#N)c1Cl
active: [14] 0.0739 µM | [15] 0.143 µM | [16] 1.37 µM | [18] 1.06 µM
not listed: [1] | [6] | [7] | [8] | [17]
inactive: all other assays above

CCOc1nc(NC)nc(NC(=O)NS(=O)(=O)c2ccccc2C(=O)OC)n1
not listed: [1] | [3] | [5] | [6] | [7] | [8]
inactive: all other assays above
